Measured values reported in PubChem BioAssay (Tox21).
Inconclusive results are not listed. Activity calls are given as the source filed them. Unless noted, the call rests on the fitted dose curve; in most records, active means well fitted curve in the direction sought with a large enough effect in the repeat runs; inconclusive means weak or mixed curves; inactive means no such curve, though single readings can be large; an effect the other way counts as inactive or inconclusive.

Columns and labels:
[1] = qHTS assay to test for compound auto fluorescence at 535 nm (green) in HEK293 cells (AID 720680)
[2] = qHTS assay to test for compound auto fluorescence at 460 nm (blue) in HEK293 cell free culture (AID 720681)
Outline: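 Blue fluorescence (Ex 405/Em 460 nm, triamterene-equivalent) was read immediately after pin transfer of compound or DMSO into medium (DMEM, 10% FBS) without cells.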

[3] = qHTS assay to test for compound auto fluorescence at 535 nm (green) in HEK293 cell free culture (AID 720682)
Outline: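 Each library compound, or DMSO control, is added by pintool to medium alone, comprising DMEM and 10% FBS. Emission at 535 nm following 485 nm excitation is quantified against fluorescein.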

[4] = qHTS assay to test for compound auto fluorescence at 590 nm (red) in HEK293 cell free culture (AID 720683)
Outline: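 Red-channel autofluorescence of compounds in culture medium (DMEM, 10% FBS), no cells, measured at 540/590 nm. Rose Bengal sodium is the reference fluorophore for equivalence.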

[5] = qHTS assay to test for compound auto fluorescence at 590 nm (red) in HepG2 cell free culture (AID 720684)
Outline: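 Plate contents were MEM with 10% FBS plus test compound or DMSO, no cells. Fluorescence was recorded with 540 nm excitation and 590 nm emission.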

[6] = qHTS assay to test for compound auto fluorescence at 460 nm (blue) in HepG2 cell free culture (AID 720685)
Outline: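 Compound (23 nL) or DMSO pinned into cell-free MEM with 10% FBS; blue fluorescence read at 405/460 nm excitation/emission, expressed as auto-fluorescence equivalency to triamterene.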

[7] = qHTS assay to test for compound auto fluorescence at 535 nm (green) in HepG2 cell free culture (AID 720686)
[8] = qHTS assay to test for compound auto fluorescence at 460 nm (blue) in HepG2 cells (AID 720687)
Outline: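 Blue-channel autofluorescence (Ex/Em 405/460 nm, triamterene-equivalent) was measured after 1 hr compound exposure at 37 C, 5% CO2. Cells were HepG2, plated overnight at 37 C in MEM plus 10% FBS.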

[9] = qHTS assay to identify small molecule antagonists of the glucocorticoid receptor (GR) signaling pathway - cell viability counter screen (AID 720693); further: nearly all actives have a fitted effect of over 55% in size
[10] = qHTS assay for identifying genotoxic compounds that show differential cytotoxicity against isogenic chicken DT40 cell lines with known DNA damage response pathways - wild type cell line (AID 743012); further: nearly all actives have a fitted effect of over 60% in size; further: potency means the concentration at half of the fitted maximal effect
Outline: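 Quantitative HTS on parental DT40 cells: 40 h compound treatment at 37 C/5% CO2, with viability then determined by CellTiter-Glo luminescence. Values serve as the DNA repair-proficient reference for differential cytotoxicity.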

[11] = qHTS assay for identifying genotoxic compounds that show differential cytotoxicity against isogenic chicken DT40 cell lines with known DNA damage response pathways - Rev3 mutant cell line (AID 743014); further: nearly all actives have a fitted effect of over 55% in size; further: potency means the concentration at half of the fitted maximal effect
[12] = qHTS assay for identifying genotoxic compounds that show differential cytotoxicity against isogenic chicken DT40 cell lines with known DNA damage response pathways - Rad54/Ku70 mutant cell line (AID 743015); further: nearly all actives have a fitted effect of over 60% in size; further: potency means the concentration at half of the fitted maximal effect
[13] = qHTS assay to identify small molecule antagonists of the androgen receptor (AR) signaling pathway - cell viability counter screen (AID 743033; further: nearly all actives have a fitted effect of over 45% in size)
[14] = qHTS assay to identify small molecule antagonists of the androgen receptor (AR) signaling pathway using the MDA cell line - cell viability counter screen (AID 743041; further: nearly all actives have a fitted effect of over 45% in size)
Outline: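 R1881-driven MDA-kb2 AR-luc cells, 3,000/well, were dosed with library compounds for 16 h; cell health came from CellTiter-Fluor fluorescence in the reporter wells.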

[15] = target: Glucocorticoid receptor (Homo sapiens) (UniProt P04150); assay: qHTS assay to identify small molecule agonists of the glucocorticoid receptor (GR) signaling pathway (AID 720691; active means well fitted activation curve with a large enough effect in the signal ratio in the repeat runs, not every such curve was filed as active; the % refers to the signal ratio)
Outline: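 Beta-lactamase reporter activity, read as fluorescence intensity, was measured in GR-bla HeLa cells exposed to compounds for 18 h at 37 C and then loaded with LiveBLAzer B/G FRET substrate for 2 h at room temperature.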

[16] = target: Glucocorticoid receptor (Homo sapiens) (UniProt P04150); assay: qHTS assay to identify small molecule antagonists of the glucocorticoid receptor (GR) signaling pathway (AID 720692; active means well fitted inhibition curve with a large enough effect in the signal ratio in the repeat runs, not every such curve was filed as active; the % refers to the signal ratio)
Outline: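 Fluorescence from cleaved LiveBLAzer B/G FRET substrate reports GRE-driven beta-lactamase in HeLa cells; compounds are tested against 5 nM dexamethasone (final) over 18 h at 37 C, substrate incubation 2 h at room temperature.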

[17] = target: Androgen receptor (Homo sapiens) (UniProt P10275); assay: qHTS assay to identify small molecule antagonists of the androgen receptor (AR) signaling pathway (AID 743035; active means well fitted inhibition curve with a large enough effect in the signal ratio in the repeat runs, not every such curve was filed as active; the % refers to the signal ratio)
Outline: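 Cell line: GeneBLAzer AR-UAS-bla GripTite (HEK293). Stimulus: R1881 added after compound. Exposure: 16 h, 37C, 5% CO2. Readout: LiveBLAzer B/G FRET fluorescence after 2 h at room temperature.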

[18] = target: Androgen receptor (Homo sapiens) (UniProt P10275); assay: qHTS assay to identify small molecule agonists of the androgen receptor (AR) signaling pathway (AID 743036; active means well fitted activation curve with a large enough effect in the signal ratio in the repeat runs, with a control signal flat, not every such curve was filed as active; the % refers to the signal ratio)
Outline: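 Following a 4 h settling period, AR-UAS-bla HEK293 cells were dosed with compounds for 16 h at 37C. A 2 h room-temperature incubation with LiveBLAzer B/G FRET substrate preceded the fluorescence measurement.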

[19] = target: Androgen receptor (Homo sapiens) (UniProt P10275); assay: qHTS assay to identify small molecule agonists of the androgen receptor (AR) signaling pathway using the MDA cell line (AID 743040; further: nearly all actives have a fitted effect of over 20% in size)
Outline: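 After a 5 h incubation at 37C and 0% CO2, MDA-kb2 reporter cells were dosed with compounds in DMSO and kept 16 h under the same conditions. Luciferase activity was then read as luminescence with ONE-Glo.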

[20] = target: Androgen receptor (Homo sapiens) (UniProt P10275); assay: qHTS assay to identify small molecule antagonists of the androgen receptor (AR) signaling pathway using the MDA cell line (AID 743042; further: nearly all actives have a fitted effect of over 55% in size)
Outline: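 Antagonist mode: compounds plus R1881 agonist added to MDA-kb2 AR-luc cells, incubated 16 h at 37C. Luciferase reporter luminescence quantified, with multiplexed CellTiter-Fluor readout for cell viability.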
On the % scale 0 is the no-effect control and ±100 the full control effect.

Glucocorticoid receptor (Homo sapiens), sequence (P04150 whole entry, looked up): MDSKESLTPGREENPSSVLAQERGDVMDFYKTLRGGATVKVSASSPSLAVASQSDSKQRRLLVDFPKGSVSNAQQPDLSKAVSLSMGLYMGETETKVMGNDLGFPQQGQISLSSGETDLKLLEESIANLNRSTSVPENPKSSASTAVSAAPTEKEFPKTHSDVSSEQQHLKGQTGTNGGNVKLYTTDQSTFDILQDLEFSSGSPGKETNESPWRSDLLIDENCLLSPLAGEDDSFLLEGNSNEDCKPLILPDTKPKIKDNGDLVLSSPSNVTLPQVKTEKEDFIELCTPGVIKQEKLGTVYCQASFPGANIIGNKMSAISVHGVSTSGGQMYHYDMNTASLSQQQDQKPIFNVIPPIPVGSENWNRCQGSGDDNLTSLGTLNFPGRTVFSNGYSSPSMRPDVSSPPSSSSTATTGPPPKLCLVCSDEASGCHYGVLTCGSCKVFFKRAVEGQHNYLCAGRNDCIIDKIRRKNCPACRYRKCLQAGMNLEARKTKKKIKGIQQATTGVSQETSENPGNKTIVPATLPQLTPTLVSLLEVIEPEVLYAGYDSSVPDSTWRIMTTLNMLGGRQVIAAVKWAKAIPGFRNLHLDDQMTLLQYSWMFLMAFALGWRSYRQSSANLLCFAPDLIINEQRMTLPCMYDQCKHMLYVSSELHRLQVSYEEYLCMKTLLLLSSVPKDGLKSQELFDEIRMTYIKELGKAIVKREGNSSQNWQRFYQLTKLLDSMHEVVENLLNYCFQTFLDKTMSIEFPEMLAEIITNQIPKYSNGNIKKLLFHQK
Androgen receptor (Homo sapiens), sequence (P10275 whole entry, looked up): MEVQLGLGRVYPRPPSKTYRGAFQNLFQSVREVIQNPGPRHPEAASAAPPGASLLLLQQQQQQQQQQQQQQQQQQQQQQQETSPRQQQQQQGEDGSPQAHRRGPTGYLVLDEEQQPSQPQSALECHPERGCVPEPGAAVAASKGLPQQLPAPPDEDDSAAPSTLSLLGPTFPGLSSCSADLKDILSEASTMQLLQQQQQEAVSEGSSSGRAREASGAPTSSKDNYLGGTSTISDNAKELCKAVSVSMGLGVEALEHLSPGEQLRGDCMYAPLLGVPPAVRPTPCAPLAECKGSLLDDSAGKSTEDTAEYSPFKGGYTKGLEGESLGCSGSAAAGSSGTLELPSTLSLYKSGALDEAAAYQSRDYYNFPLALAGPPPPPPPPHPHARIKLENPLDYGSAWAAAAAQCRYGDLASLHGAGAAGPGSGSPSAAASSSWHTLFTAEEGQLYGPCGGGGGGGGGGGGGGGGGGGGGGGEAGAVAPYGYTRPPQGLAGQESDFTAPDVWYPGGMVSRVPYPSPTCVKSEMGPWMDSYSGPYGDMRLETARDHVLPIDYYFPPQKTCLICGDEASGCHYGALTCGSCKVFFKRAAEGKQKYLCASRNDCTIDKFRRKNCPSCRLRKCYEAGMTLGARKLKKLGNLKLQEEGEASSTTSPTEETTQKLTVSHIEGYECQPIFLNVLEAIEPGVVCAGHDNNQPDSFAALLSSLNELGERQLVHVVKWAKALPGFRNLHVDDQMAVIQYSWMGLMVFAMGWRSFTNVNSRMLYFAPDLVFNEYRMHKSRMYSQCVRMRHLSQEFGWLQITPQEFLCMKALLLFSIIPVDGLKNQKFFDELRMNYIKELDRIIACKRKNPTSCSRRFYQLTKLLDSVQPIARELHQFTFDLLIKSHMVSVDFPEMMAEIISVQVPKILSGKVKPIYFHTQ

O=C(O)c1c2ccccc2cc2ccccc12
inactive: outcome [1] | Potency [2] | outcome [3] | outcome [4] | outcome [5] | outcome [6] | outcome [7] | outcome [8] | Potency [9] | Potency [10] | Potency [11] | Potency [12] | Potency [13] | Potency [14]

c1ccc(-c2ccc(-c3ccccc3)cc2)cc1
inactive: fluorescence, % of fluorescein [1] 0.0075% [at 18.6 µM] | fluorescence, % of fluorescent control [2] -0.0624% [at 18.6 µM] | activity change [3] -0.0551% [at 18.6 µM] | fluorescence, % of fluorescent control [4] -0.201% [at 18.6 µM] | fluorescence, % of Rose Bengal [5] -0.0264% [at 18.6 µM] | fluorescence, % of fluorescent control [6] 0.0163% [at 18.6 µM] | fluorescence, % of fluorescent control [8] -0.024% [at 18.6 µM] | Potency [15] | Potency [16] | Potency [9] | Potency [11] | Potency [12] | Potency [13]

O=C(c1ccc(Cl)cc1)c1ccc(Cl)cc1
inactive: outcome [1] | Potency [2] | outcome [3] | outcome [4] | outcome [5] | outcome [6] | outcome [7] | outcome [8] | Potency [9] | Potency [11] | Potency [12] | Potency [13] | Potency [17] | outcome [18] | outcome [19] | Potency [14] | Potency [20]

Oc1ccc(CCNCCCCCCNCCc2ccccc2)cc1O
inactive: outcome [1] | Potency [2] | outcome [3] | outcome [4] | outcome [6] | outcome [8] | Potency [9] | Potency [13] | Potency [14]
active: Potency [10] 13.3 µM | Potency [11] 29.8 µM | Potency [12] 26.6 µM

COc1ccc(/C=C/S(=O)(=O)NC(=O)c2ccc(C)cc2Cl)cc1
inactive: outcome [1] | Potency [2] | outcome [3] | outcome [4] | outcome [6] | outcome [7] | outcome [8] | Potency [9] | Potency [10] | Potency [11] | Potency [12] | Potency [13]

CCOc1ccc(NC(C)=O)cc1N
inactive: outcome [1] | Potency [2] | outcome [3] | outcome [4] | outcome [6] | outcome [7] | outcome [8] | Potency [9] | Potency [10] | Potency [11] | Potency [12] | Potency [13] | outcome [18] | outcome [19] | Potency [14] | Potency [20]

OCC(O)c1ccccc1 (centres undefined)
inactive: outcome [1] | Potency [2] | outcome [3] | outcome [4] | outcome [6] | outcome [8] | Potency [9] | Potency [10] | Potency [11] | Potency [12] | Potency [13] | Potency [14]

CCN(CCCCOC(=O)c1ccc(OC)c(OC)c1)C(C)Cc1ccc(OC)cc1 (centres undefined)
inactive: fluorescence, % of fluorescein [1] 0.0099% [at 18.6 µM] | fluorescence, % of fluorescent control [2] 0.0098% [at 18.6 µM] | activity change [3] 0.0553% [at 18.6 µM] | fluorescence, % of fluorescent control [4] -0.0979% [at 18.6 µM] | fluorescence, % of fluorescent control [6] 0.0055% [at 18.6 µM] | fluorescence, % of fluorescent control [8] 0.0432% [at 18.6 µM] | Potency [15] | Potency [16] | Potency [9] | Potency [12] | Potency [13] | Potency [14]

O=C(O)COCC(=O)O
inactive: outcome [1] | Potency [2] | outcome [3] | outcome [4] | outcome [6] | outcome [7] | outcome [8] | Potency [16] | Potency [9] | Potency [10] | Potency [11] | Potency [12] | Potency [13] | Potency [14]

O=C(Cl)c1ccc(F)c(Cl)c1
inactive: outcome [1] | Potency [2] | outcome [3] | outcome [4] | outcome [5] | outcome [6] | outcome [8] | Potency [9] | Potency [11] | Potency [12] | Potency [13] | Potency [14]

CCC[Si](OC)(OC)OC
inactive: outcome [1] | Potency [2] | outcome [3] | outcome [4] | outcome [6] | outcome [8] | Potency [15] | Potency [16] | Potency [9] | Potency [10] | Potency [11] | Potency [12] | Potency [13] | outcome [18] | outcome [19] | Potency [14] | Potency [20]

C1=COCCC1
inactive: outcome [1] | Potency [2] | outcome [3] | outcome [4] | outcome [5] | outcome [6] | outcome [8] | Potency [16] | Potency [9] | Potency [10] | Potency [11] | Potency [12] | Potency [13]
